The supplement of paper PMC11417369
The full ranking holds about 25,000 sequences; the median of “ln(normalized median fluorescence intensity)” is about 9.3, and the highest 2% start at about 10. For the sample, the highest values were picked, then their nearest neighbours and some sequences at random.

Test system: PF3D7_0420300 AP2 domain 1 (GST-tagged)
Assay: gcPBM binding intensity (ln(normalized median fluorescence intensity)); higher = stronger DNA binding
How it was run: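 An Agilent 4 × 180k array carrying primer-extended double-stranded 36-bp intergenic genomic probes and negative controls received GST-tagged P. falciparum DNA-binding domains expressed in E. coli, about 25 μg on average, for 1 h. The binding buffer contained 1× PBS, 1% milk, 0.2 mg/ml BSA, 0.5% salmon testes DNA and 0.03% Triton X-100. Binding intensity is the top Masliner-normalised natural-log median intensity across replicate spots of either probe orientation, read after Alexa488 anti-GST antibody staining and a 488 nm scan.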

Row | Sequence | gcPBM binding intensity (ln)
1 | TGCAAGGAACAACACACACACACATAAATGTATATA [CACACA_site8149] | 10.2
2 | TAAATTTATAGACACACACACATATAAATAAATATA [CACACA_site6530] | 10
3 | TTTCCTTTTTTAATATGTACACATATTATTATATCT [XGTACX_site3079] | 9.45
4 | CACACGCACGAACACACACACACACGCATATAAATA [CACACA_site6302] | 10.3
5 | CATACATACAAACACACACACACACCGATATATATA [CACACA_site8952] | 10.3
6 | ATAACAAAATAAAACACACACACAAATGTACATATA [CACACA_site2425] | 10.3
7 | ATTATAATTACTCTAGTGCATTATAAATATGAATAA | 8.93
8 | GATACCTATAGACACACACACATACCTATATACATA [CACACA_site7586] | 10.1
9 | TTACCATAAGTATGTGGTACACTTTAAATGAAGATA [XGTACX_site6972] | 8.88
10 | AGTATAAATATATTATGTACATATATATTATACTTA [XGTACX_site2623] | 9.09
11 | AAAGCACCCAGGCACACACACAAAGGAAAAGAAAAA [CACACA_site232] | 9.83
12 | TGTAGTCTGGAGAAAAGTACATAGTATCTGGTAACA [XGTACX_site4940] | 9.2
13 | CACAAAAATAAACACACACACATATATATATATATA [CACACA_site4704] | 9.75
14 | TATAAATAAAGACACACACACATATAAATAAATATA [CACACA_site7155] | 10.1
15 | TAAATTAAAAAACACACACACAAAAAAAAAAAAAAA [CACACA_site2263] | 10
16 | CACCCACCCAGACACACACACACAAAAAAAAAAAGA [CACACA_site499] | 10.1
17 | TTAAACGTACATAATACACACACATGTAGACATATA [CACACA_site8635] | 9.79
18 | CACCCCCACAGACACACACACACACCCATATATATA [CACACA_site364] | 10.3
19 | TAATTTATAACACGCGCACACATATATATATAGTAA [CACACA_site121] | 9.57
20 | TATACAATATATATAACACACATATTTATATAAAAT [CACACA_site5061] | 9.57
21 | TTAAAATATACATAAACACACACAAAACGTTTAAGA [CACACA_site8267] | 9.9
22 | CTCAACAAAATATGAGTGCATTGTTATTACATATAT | 9.32
23 | GGAATATAAATACATACACACATATATATATATATA [CACACA_site4998] | 9.44
24 | CATATATACTCATACACACACACACCGACACAGACA [CACACA_site5026] | 10.1
25 | GCAAAATAAAGAAGCACACAAAAATGAAATATATAT [CACACA_site3651] | 9.59

Row | Sequence | gcPBM binding intensity (ln)
26 | AAAAAAAAAAAAAACACACATACACGCCCACCCATA [CACACA_site3391] | 10.2
27 | TATAAATATTTATACACACACATATATTTATATATC [CACACA_site6366] | 9.82
28 | CTTATTATTATATGGGTGCTCATATTTTTCTTTTTT [GTGCAC_site9723] | 9.4
29 | AATATAAATGTGATTACACACAACAGATTTAAATGG [CACACA_site4802] | 9.53
30 | AAAATAATAAATAAATGTACATATATATATATATAT [XGTACX_site3078] | 9.1
31 | TATAGAAGCGTTCACACACACACATACATACCCATA [CACACA_site4915] | 10.3
32 | ATAATTAACAAATACACACACACACGCCCACAAAAA [CACACA_site6389] | 10.2
33 | AAAAAAAAAAGACACACACACATATTTATTTATATA [CACACA_site6484] | 9.93
34 | TACATACATACATACACACACACATATAAATACATA [CACACA_site4626] | 10.2
35 | AAATTTTTTAATTTTTCTCATTTAATTTAAAAATTA [GTGCAC_negctrl_site155] | 8.88
36 | GTATATAGTATGTAGAGTACTAATTTCCATATGTTC [XGTACX_site7816] | 9.25
37 | ATTAAAAAAGAATATACACACCAAAACTGTTTGTTA [CACACA_site4687] | 9.21
38 | TATTTTCTCTTAAAAAGTACTCATATATACATTTAT [XGTACX_site7748] | 9.07
39 | TACACAAATATATACATACACACATATATACGCATA [CACACA_site394] | 9.79
40 | CATATATATAAATACACACACACACCCCTTATAATT [CACACA_site4064] | 10.2
41 | TAAAAATATAGGTATACACACATATAAATATAAATA [CACACA_site7785] | 9.64
42 | TTTTGTCTTATATGTTGTACAACGTAAACAAAAAAA [XGTACX_site4412] | 8.84
43 | TATGTACACCCATATACACACCTCTATAATATATAT [CACACA_site4563] | 9.67
44 | AAAATACAGAAACACACACACACACCCATATATATA [CACACA_site3559] | 10.3
45 | TACAATCTAAAATACACACACACAAACATATATTTA [CACACA_site3702] | 10.2
46 | TATGCAAGGAACCACACACACACACCCAAATGTATA [CACACA_site750] | 10.1
47 | GGTACATACAAACACACACACAAAAAAAAAAAAATA [CACACA_site1577] | 9.91
48 | TGGATATATGTAAAAATTGCAAGAAAGATAAAAGGA [CACACA_negctrl_site64] | 9.6
49 | CCCACAGACGGACACACACACATATATATATATATA [CACACA_site4351] | 9.81
50 | AAAAAAAAAAAAAATACACACAAATAATAAAAATAA [CACACA_site1431] | 9.85

Row | Sequence | gcPBM binding intensity (ln)
51 | TATGAACACAGACACACACACAAAAAAAAAAAAAAA [CACACA_site7037] | 9.27
52 | AATTTAAAAGAAAAAGAAAAATAATAAACAGAAGCA [XGTACX_negctrl_site503] | 9.68
53 | GTAGAGCATAATAAAACACACACATACATACATATA [CACACA_site8217] | 9.84
54 | AACAAAAAAACAAACACACACACACCCATATATATA [CACACA_site3652] | 9.98
55 | TATTGTATGGTAGGATATGATGTTATTTGTTATAAT [CACACA_negctrl_site202] | 9.45
56 | CACAAAAAGAAACACACACACATATATATATATATA [CACACA_site999] | 9.73
57 | TTTCCCCCATATAATGAACACACACCCTCCTCATAA [CACACA_site8110] | 9.85
58 | CGCATACACCAACACACACACACATATATATATATA [CACACA_site635] | 10.2
59 | TACAGATACGGACACACACACACACCCAGACAAAAA [CACACA_site4432] | 10
60 | AAGAAATATTTATACACACACACAAACATATATATA [CACACA_site1912] | 10.2
61 | TATATATTAAACTTTGCACACATAATTTAACTACAA [CACACA_site3440] | 9.4
62 | AAAAAAAAAAAATATATATATATATATATATATATA [CACACA_negctrl_site1606] | 9.3
63 | AATACACGCAGACACACACACAAAAAAAAAAAAAAA [CACACA_site6384] | 9.61
64 | TCATTCATATGTTACACACACACACCCACATAAAAA [CACACA_site3245] | 10.1
65 | GTTTATATATTATAAAGTACATATGAATTTAATAAT [XGTACX_site3601] | 9.01
66 | TATTTTATTTCAAATCTTAATAATTGTAATTCTTCA [XGTACX_negctrl_site442] | 8.91
67 | GTCACAAAATAAATTAAACACACAACATCATATATG [CACACA_site8182] | 9.65
68 | AATATTATTTAGGAGCGTACGTTTTATTTACATATT [XGTACX_site5188] | 9.4
69 | ATTTATTCATTTGGGTGTACTATTTAAAAAAAACAA [XGTACX_site498] | 9.18
70 | AATACAATATAGTGAAAAATAATTAAATACAATAAG [XGTACX_negctrl_site161] | 9.6
71 | CACAAAAAGAAACACACACACATATATATTTATTAT [CACACA_site3646] | 10.1
72 | CACCCATACAGACATACACACACATATATATTAATA [CACACA_site8077] | 9.87
73 | AACTAATAAAAAAAAAAAACATTAAACAGGACAAAT [XGTACX_negctrl_site287] | 9.78
74 | TTTAGTGTTATAAAAAGTACATAATAATTCCTTTTC [XGTACX_site3208] | 8.95
75 | TAATTCTTGTAAAATGTGCGCAGTAGATATAGTTTT | 9.27

Row | Sequence | gcPBM binding intensity (ln)
76 | CCAAACAAAAAAAAAAGTACATAAAACACCTATTTG [XGTACX_site5645] | 9.46
77 | CAGTTGGAAGGAAAGTGTACATAAAAAAAAATATAA [XGTACX_site8784] | 9.09
78 | AAATATTAGTAACACAGACACACAAAAAAAAAAAAA [CACACA_site2175] | 9.5
79 | GTAATACCCAAACACACACACATACCCATATATATA [CACACA_site5510] | 10
80 | ATCAAGCACGAACACACACACACACGCACGCCCACA [CACACA_site6308] | 10.2
81 | AAAAAAAAAAAAAATACACACATATATATATATATA [CACACA_site85] | 9.45
82 | AAAATAAAAAGAAAAAGAAAAAAGGGGGGGTAGGGG [CACACA_negctrl_site1048] | 10.2
83 | ATTATACACGCGCGCACACACAACAAAAAAAAAAAA [CACACA_site7630] | 9.69
84 | AAGAGAAATGGGCACACACACACATATTATAGATAT [CACACA_site6828] | 10.2
85 | TTATATTAAACAAACACACACATATATATATATATA [CACACA_site2382] | 9.53
86 | AGCTCTTGTCATTTTGCACACACACCGGTATAGGTT [CACACA_site5654] | 10.1
87 | AATTAACCGTGACACACACACATATAAATATAAATA [CACACA_site7790] | 9.86
88 | TATCCATATTTGTTCACACACACACCGATTTATATA [CACACA_site5888] | 10.1
89 | CACAAACACCCAAACACACACACACCGACATACATA [CACACA_site4410] | 10
90 | TATATATATAGACACACACACATATAAATAAATAAA [CACACA_site444] | 10.1
91 | TATACACATAGACACACACACATACACGCACATACA [CACACA_site6908] | 10.1
92 | TTTATTTATTAATACACACACACACGCCCACAAAAT [CACACA_site6253] | 10.2
93 | TACATAATACATATAACACACACAATTATACATAAA [CACACA_site9060] | 10
94 | ATAATACACAAGCACACACACACACGGATATTTATA [CACACA_site6714] | 10.3
95 | AAAAAAATAATAAAAAGTACAAAATGTAGAAAATGT [XGTACX_site5018] | 9.91
96 | ATTTTTTGGAAAAGAAGTACAATGGATTTATACGTT [XGTACX_site891] | 9.09
97 | TTATCCTTGTAACAATGTACACATTATTTAATACTT [XGTACX_site1830] | 9.29
